What all share (test): NCI-60 one-dose screen, 48 h (100 = growth as untreated, 0 = no growth, -100 = all killed)
What all share (conditions): 10 µM unless noted

The subject of assay [1] is NCI-H23 lung.
In assay [2] the test system is NCI-H226 lung.
Assay [3] relates to NCI-H322M lung.
In assay [4] the test system is NCI-H460 lung.
The subject of assay [5] is HOP-92 NSCLC.
For assay [6], the system named is A549/ATCC NSCLC.
Assay [7] concerns 786-0 renal.
The subject of assay [8] is COLO 205 colon.
For assay [9], the system named is DU-145 prostate.
Assay [10] concerns K-562 leukemia.
For assay [11], the system named is MALME-3M melanoma.
The test system of assay [12] is MDA-MB-231 breast.
The test system of assay [13] is RXF 393 renal.
Assay [14] deals with SF-268 CNS.
The subject of assay [15] is SF-295 CNS.
For assay [16], the system named is SF-539 CNS.
For assay [17], the system named is UACC-257 melanoma.
Assay [18] concerns M14 melanoma.
For assay [19], the system named is NCI-H522 lung.
In assay [20] the test system is HOP-62 NSCLC.

Each structure is given as a SMILES string. The panel holds about 83,000 compounds, 20% with a hit somewhere; the sample as a whole holds those more often.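 Each cell line was grown in a 96-well plate and treated with one concentration of compound for 48 hours. Values below 10 were considered active.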 Values without a mark were called inactive. Active and inactive are the calls of the source.

For 15 compounds, growth results are on record in PubChem BioAssay (NCI).

For the compound `CCCCc1nc2c(N)nc3ccccc3c2n1Cc1cccc(CN)c1`, the growth is 72.6% in [1]; 87.1% in assay [2]; 81.2% in assay [3]; 19.7% in assay [4]; -0.82% (active) in assay [5]; 69.5% in [6]. For the same compound, the growth in assay [7] was 66.7%; in assay [8] it was 44%; in assay [9] it was 60.2%; in [10], 3.82% (active); in [11] it was 22.6%; in [12], 57.3%. Further, the growth in [13] is 47.6%; in assay [14], 48.7%; in [15] it was 55.8%; in assay [16], 5.63% (active); in [17], -62.3% (active); in assay [18], -89.2% (active).
Regarding `COc1ccc(-c2c(C(N)=O)c(N)n(Cc3nc4ccccc4[nH]3)c(=O)c2C#N)c(OC)c1`, the growth was 93.1% in assay [1]; 94.5% in assay [2]; 97.3% in assay [3]; 105% in [4]; 101% in [5]; 95.2% in assay [19]. Also, the growth is 102% in assay [6]; 103% in [7]; 117% in assay [8]; 112% in [9]; 101% in assay [10]; 93.2% in assay [11]. For the same compound, the growth is 92.1% in assay [12]; 117% in [13]; 102% in assay [14]; 104% in assay [15]; 97.9% in assay [16]; 112% in [17]. Further, the growth in assay [18] was 102%.
Regarding `O=C(Nc1ccc(N=Cc2c(O)[nH]c3ccccc23)cc1)Nc1ccc(S(=O)(=O)Nc2ncccn2)cc1`, the growth is 27.1% in assay [1]; 96.7% in assay [2]; 114% in assay [3]; 104% in assay [4]; 94.2% in assay [5]; 95% in [19]. For the same compound, the growth in assay [6] is 101%; in assay [7], 100%; in assay [8], 125%; in assay [9] it was 110%; in assay [10] it was 98%; in [11], 112%. Also, the growth in assay [12] is 107%; in assay [13], 122%; in assay [14] it was 109%; in assay [15], 101%; in assay [16], 105%; in [17], 103%. Moreover, the growth in assay [18] was 104%.
With `CCC1=Cc2c(OC)cccc2OC12C=Cc1c(OC)cccc1O2` (stereo unspecified), the growth in assay [1] is 39.7%; in assay [2], 58.3%; in assay [3], 43.9%; in [4], 7.72% (active); in assay [5], 44%; in assay [19] it was 14.4%. Further, the growth in assay [6] was 25.3%; in assay [7], 50.1%; in assay [8], 17.2%; in assay [9], 27.1%; in [10], 7.63% (active); in assay [11], 50.9%. The growth in [12] is 11%; in assay [13] it was 1.82% (active); in [14], 58.6%; in [15] it was 4.11% (active); in [16], -5.65% (active); in assay [17] it was 75.7%. Moreover, in [18], the growth is 6.53% (active).
Take `C=C1CCc2nc(SCC(=O)O)ccc2N1`: the growth in assay [1] is 95.6%; in assay [2] it was 99%; in [3] it was 105%; in assay [4] it was 102%; in assay [5], 120%; in assay [19], 96.7%. Moreover, the growth is 108% in assay [6]; 106% in assay [7]; 107% in [8]; 110% in [9]; 98.5% in assay [10]; 104% in assay [11]. The growth in assay [12] is 105%; in assay [13], 94.1%; in [14] it was 103%; in assay [15], 104%; in assay [16], 101%; in assay [17], 105%. For the same compound, in [18], the growth was 94.8%.
For the compound `CCOC(=O)c1ccc(NC2=CC(=O)C(C)=C(C)C2=O)cc1`, the growth was 51% in assay [1]; 95.6% in [2]; 104% in [3]; 98.4% in assay [4]; 113% in [5]; 117% in assay [6]. The growth in assay [7] is 106%; in [8], 115%; in assay [9], 109%; in assay [10], 61.6%; in assay [11], 97.1%; in assay [12], 75.2%. Moreover, the growth is 93.2% in assay [13]; 85.6% in assay [14]; 52.1% in assay [15]; 99.2% in assay [16]; 84.1% in [17]; 89.7% in [18].
Regarding `COc1cc(NC(=O)Nc2cccc(-c3cc(=O)c4c(OC)c(OC)c(OC)cc4o3)c2)cc(OC)c1OC`, the growth in [1] was 34.6%; in assay [2] it was 49.7%; in assay [3], 64.4%; in assay [4], 31.5%; in assay [5] it was -8.97% (active); in assay [19], 39.6%. Besides, the growth in assay [6] is 57.2%; in assay [7], 35.3%; in [8], 58.1%; in assay [9] it was 39.2%; in assay [10], 40%; in [11] it was 52.6%. Also, the growth is 47.3% in assay [12]; 15.2% in assay [13]; 49.4% in assay [14]; 47.1% in [15]; 47.9% in [16]; 74.1% in [17]. The growth in assay [18] is 55.3%.
With `CC(=O)N1N=C(c2cc3ccccc3oc2=O)CC1c1cn(-c2ccccc2)nc1-c1ccc(C)cc1` (stereo unspecified), the growth in assay [1] is 100%; in [2], 94.8%; in assay [3], 101%; in assay [4] it was 104%; in assay [5], 105%; in assay [19], 97.4%. The growth in assay [6] is 97.3%; in [7], 103%; in assay [8] it was 103%; in assay [9], 103%; in [10] it was 103%; in assay [11] it was 92.3%. Besides, the growth in assay [12] was 94.4%; in assay [13], 98.8%; in [14], 98.7%; in assay [15], 100%; in [16], 90.1%; in assay [17] it was 99.4%. For the same compound, in assay [18], the growth is 101%.
With `Clc1ccc2c(N/N=C/c3c[nH]c4ccccc34)ccnc2c1`, the growth in [1] is -88.2% (active); in assay [2], -52.1% (active); in [3] it was -89.9% (active); in assay [4], -87.2% (active); in assay [5], -88.7% (active); in assay [19], -77.6% (active). For the same compound, the growth in [6] was -24.3% (active); in [7] it was -89.8% (active); in assay [8] it was -85.4% (active); in [9], -90.2% (active); in assay [10], -22.1% (active); in assay [11] it was -95.8% (active). The growth in [12] is -83.5% (active); in assay [13], -87.2% (active); in [14], -58.4% (active); in assay [15], -85.3% (active); in assay [16] it was -86.7% (active); in [17], -91.8% (active). For the same compound, the growth in assay [18] was -89.3% (active).
With `O=C(CSc1nc2ccccc2c(=O)n1-c1ccccc1)Nc1ccc(S(=O)(=O)Nc2nccs2)cc1`, the growth in assay [1] was 86.1%; in [2], 73.6%; in assay [3], 77%; in assay [4] it was 85.2%; in [5] it was 89.4%; in [19], 26.7%. The growth was 84.4% in [6]; 66.1% in [7]; 103% in assay [8]; 84.1% in assay [9]; 58.2% in assay [10]; 88.5% in assay [11]. Also, the growth in assay [12] is 74.1%; in assay [13], 76.5%; in [14], 44.5%; in assay [15] it was 98.2%; in assay [16], 69%; in assay [17], 62.8%. In addition, the growth in assay [18] was 78.6%.
For `Cc1[nH]c(C(=O)Nc2ccc(C(N)=O)cc2N2CCOC(C)C2)c(Cl)c1Cl` (stereo unspecified), the growth is 96.2% in assay [1]; 89.9% in assay [2]; 95.1% in [3]; 98.4% in [20]; 102% in assay [4]; 107% in assay [5]. Moreover, the growth in assay [6] was 99.6%; in assay [7], 92.9%; in [9], 104%; in assay [10], 92.2%; in [11] it was 99.1%; in [12], 95.7%. For the same compound, the growth was 102% in assay [13]; 98.8% in [14]; 103% in assay [15]; 95.7% in assay [16]; 108% in assay [17]; 101% in assay [18].
With `O=S(=O)(Oc1ccc(-c2cn3ccoc3n2)cc1)c1cccc(C(F)(F)F)c1`, the growth in [1] was 98%; in assay [2] it was 93.5%; in assay [3], 102%; in assay [4] it was 104%; in assay [5] it was 91.7%; in assay [19] it was 90.3%. The growth in [6] was 99.6%; in [7], 99.9%; in assay [8], 115%; in [9], 101%; in assay [10], 101%; in assay [11] it was 98.6%. Moreover, the growth in assay [12] is 102%; in assay [13] it was 98.2%; in assay [14], 102%; in [15], 90.4%; in assay [16] it was 94.3%; in assay [17], 101%. Besides, the growth in [18] was 105%.
For the compound `O=C(Nc1ccccc1)Nc1nc2ccc([N+](=O)[O-])cc2[nH]1`, the growth in assay [1] was 39.5%; in [2], 55.4%; in assay [3], 58.5%; in [4], 44.1%; in assay [5] it was -5.31% (active); in [6], 56.7%. For the same compound, the growth is 67.5% in assay [7]; 88.7% in assay [8]; 56.3% in assay [9]; 43.4% in assay [10]; 40.1% in assay [11]; 74.9% in [12]. Further, the growth in assay [13] was 60%; in [14], 71.5%; in assay [15], 66.3%; in [16], 61.7%; in assay [17], 57.4%; in [18] it was 58.2%.
`CCCCN1C(=O)/C(=c2\sc3n(c2=O)C2C(NN=3)N(CC)C(=O)N2CC)c2cccc(C)c21` (stereo unspecified): the growth is 49.7% in [1]; 36.6% in [2]; 52.7% in assay [3]; 18.8% in assay [4]; 71.1% in [5]; 39.4% in [19]. The growth in [6] is 57.1%; in assay [7], 63.3%; in [8], 24.6%; in assay [9], 37.6%; in [10] it was 15%; in [11], 54.5%. Further, the growth in assay [12] was 60%; in assay [13], 11.9%; in assay [14] it was 56.2%; in assay [15], 29.1%; in [16], -7.82% (active); in assay [17] it was 89.4%. The growth in [18] was 27%.
Regarding `COc1cc(C(C)=C(c2ccc(OCCN(C)C)cc2)c2ccc(OCCN(C)C)cc2)ccc1F`, the growth in [1] was 96.5%; in [2], 92.9%; in assay [3], 96.6%; in assay [4], 106%; in [5], 73.4%; in assay [19] it was 99.7%. Further, the growth was 113% in [6]; 94.3% in [7]; 104% in [8]; 102% in assay [9]; 93.3% in assay [10]; 92.6% in [11]. Further, the growth in [12] was 102%; in [13], 90.6%; in [14] it was 98.5%; in assay [15] it was 100%; in [16], 101%; in assay [17] it was 111%. The growth in assay [18] is 110%.
